# Compound activity from PubChem.
# Compounds with a hit are over-represented: about 14% of the library has one in this group of screens.
# NS1 inh: qHTS Assay for Inhibitors of Influenza NS1 Protein Function; Potency, µM (highest dose often 46.1 µM); 270,000 tested, 0.4% active; AID 2326, 2010; calls by dose curve; note: actives are rising curves; nearly all actives have a fitted effect of over 50% in size
#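 OD600 was taken as the measure of yeast growth restored by compound in an NS1-expressing S. cerevisiae strain. Cells had been washed out of glucose medium and diluted 1:100 into galactose -URA medium, pH 6.0.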
# LmPK inh: qHTS Assay for Inhibitors of Leishmania Mexicana Pyruvate Kinase (LmPK); Q27686; purified LmPK, Kinase-Glo ATP luminescence, 1 h; Potency, µM (highest dose often 57.5 µM), hits mostly inhibitors; 290,000 tested, 0.37% active; AID 1721, 2009
# Target sequence (Q27686 whole entry, looked up): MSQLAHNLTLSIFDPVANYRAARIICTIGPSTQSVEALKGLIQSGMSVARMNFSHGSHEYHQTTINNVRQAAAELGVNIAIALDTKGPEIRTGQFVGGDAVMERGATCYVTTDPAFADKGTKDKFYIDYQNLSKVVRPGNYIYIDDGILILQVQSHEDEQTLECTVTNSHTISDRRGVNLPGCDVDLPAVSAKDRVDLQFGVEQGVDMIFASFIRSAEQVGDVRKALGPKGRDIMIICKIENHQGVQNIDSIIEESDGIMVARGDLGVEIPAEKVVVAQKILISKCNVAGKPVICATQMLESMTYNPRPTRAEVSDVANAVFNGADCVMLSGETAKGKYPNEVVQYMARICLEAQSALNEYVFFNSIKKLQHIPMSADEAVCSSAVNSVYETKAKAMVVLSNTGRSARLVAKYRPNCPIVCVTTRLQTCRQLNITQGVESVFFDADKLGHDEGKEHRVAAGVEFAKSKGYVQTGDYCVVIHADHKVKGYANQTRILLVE
#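 Purified LmPK (0.1 nM) with 0.5 mM PEP and 0.1 mM ADP in imidazole buffer pH 7.2 with MgCl2/KCl, 1 h at room temperature. ATP formed was read by luciferase luminescence and normalized to no-enzyme and uninhibited controls.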
# Shiga toxin inh: A qHTS for Small Molecule Inhibitors of Shiga Toxin; Vero cells, Shiga toxin protein synthesis inhibition reporter; inhibition, % at 38.7 µM; 290,000 tested, 9.2% active; AID 2315, 2010; in the data active = inhibition mostly above about 28%, no sharp cut-off; inactive = mostly below about 43%
# FBPA Giardia inh: qHTS Assay for Inhibitors of Fructose-1,6-bisphosphate Aldolase from Giardia Lamblia. purified Giardia FBPA. Potency, µM (series often up to 59.6 µM), hits mostly inhibitors. 290,000 tested, 0.71% active. AID 2451, 2010; note: nearly all actives have a fitted effect of over 55% in size
#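 Giardia FBPA (40 nM reagent) was preincubated 10 min at RT with compound (up to 57.5 uM final), then substrate plus GAPDH/TPI/NAD/arsenate coupling system with diaphorase/resazurin was added; resorufin fluorescence (525/598 nm) was read after 20 min.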
# Cycloheximide cs: Cycloheximide Counterscreen for Small Molecule Inhibitors of Shiga Toxin; cell reporter, cycloheximide protein synthesis inhibition counterscreen; max response, %; 300,000 tested, 12% active; in the data active = max response mostly above about 13%, no sharp cut-off; inactive = mostly below about 14%; note: read at 38.3 µM for the half of the compounds with a filed dose
# A number is an active result; - = inactive; ? = inconclusive; . = no result shown; [ ] = dose if it differs, or a comment. Unless noted, calls come from the whole dose curve; as a rule, active = well fitted curve in the direction sought with a large enough effect; inconclusive = small, poorly fitted or top-dose-only effect, or another doubt; inactive = no such curve, though single readings can be large; an effect the other way counts as inactive or inconclusive.
SMILES,NS1 inh,LmPK inh,Shiga toxin inh,FBPA Giardia inh,Cycloheximide cs
CN(C)C(=S)c1ccccc1,-,-,-,-,-
CCc1c2c(nc3cccc(OC)c13)OC(CC)C2 (stereo unspecified),.,.,.,-,.
COc1ccc(C(=O)CSc2nnc(-c3ccco3)n2C)cc1,-,-,-,-,-
Cn1c(=O)c(C(=O)Nc2cnccn2)c(O)c2ccccc21,-,-,-,-,-
Cc1ccccc1Oc1nnc(-c2cccs2)c2ccccc12,-,-,-,-,-
CCOc1ccc2nc(NC(=O)C3=NN(c4ccccc4)C(=O)CC3)sc2c1,-,-,-,-,30
C#CCSc1ncc(-c2ccccc2)cn1,.,-,77,-,44
COc1ccc(CCC(=O)Nc2ccc3c(c2)OCCO3)cc1,-,-,-,-,26.4
CCN(CC)c1nc2n(c(=O)n1)CCO2,-,-,-,-,-
N#C/C(=C\c1cccnc1)C(=O)Nc1ccc(S(N)(=O)=O)cc1,-,-,-,-,-
c1ccc2[nH]c(-c3cscn3)nc2c1,-,?,102.2,-,52.9
O=C(NC1CCCCC1)c1ccc([N+](=O)[O-])o1,-,-,71.9,-,42.6
CCNC(=S)Nc1cc(OC)c(NC(=O)c2ccco2)cc1OC,-,-,-,-,-
Cc1ccc2nc(Cc3ccc(N)cc3)oc2c1,-,-,61.6,-,28.4
CCOc1ccc(NC(=O)c2ccco2)c([N+](=O)[O-])c1,-,-,39.9,-,66.4
COC(=O)c1ccc(-c2noc(CN(C)CCC3CCCCO3)n2)cc1 (stereo unspecified),-,-,-,18µM,16
Cc1nn2c(=O)c(NC(=O)c3ccc(Cl)cc3)cnc2s1,.,-,52,-,36
Cc1cccc(NC(=O)CSc2ccc(-c3ccco3)nn2)c1,-,-,-,-,20
CC(C)(C)NC(=O)CSc1nc(-c2ccc(F)cc2)cs1,-,-,83.0,-,31.8
CCOc1ccc(C(=O)NCC(=O)Nc2ccc(N3CCOCC3)cc2)cc1OCC,-,-,124,-,21
COc1ccc(/C=C/C(=O)NC(=S)N2CCOCC2)cc1,-,?,73,?,39
N#Cc1ccc(NCCNCC(=O)N2N=CCC2C#N)nc1 (stereo unspecified),.,.,-,-,-
Cc1csc(NC(=O)c2ccc3c(c2)OCO3)n1,-,-,71,-,31
Cc1ccc2c(cnn2C(=O)CCCC(=O)NCc2ccc(F)cc2)c1,-,-,25.7,-,11.5
Cc1onc(-c2c(Cl)cccc2Cl)c1C(=O)Nc1ccc2c(c1)OCO2,-,-,-,-,-
SMILES,NS1 inh,LmPK inh,Shiga toxin inh,FBPA Giardia inh,Cycloheximide cs
Cc1cc(C)c(C#N)c(SCC(=O)c2cccs2)n1,-,-,61.3,-,19.4
COc1cccc(Nc2ncc3nc(-c4cc(F)cc(F)c4)c(=O)n(CCC#N)c3n2)c1,.,.,.,-,.
Cc1cc(N=Cc2c(CO)cnc(C)c2O)c(N=Cc2c(CO)cnc(C)c2O)cc1C.[Zn],-,.,.,.,.
COc1ccc(/C=C(\C#N)C(=O)NC(C)c2ccccc2)cc1O (stereo unspecified),-,-,-,-,12.9
COc1ccc2c(c1)O[C@H](c1ccc3c(c1)OCO3)[C@@H](OC(=O)NCc1ccco1)C2=O,.,.,.,-,.
O=C(Nc1ccc2c(c1)CCC2)c1cc(S(=O)(=O)N2CCN(c3ccccc3)CC2)ccc1Cl,-,-,-,-,-
COc1ccc(CCNC(=O)CN2C(=O)COc3ccc(S(=O)(=O)N4CCCC4)cc32)c(OC)c1,-,-,-,-,-
Cc1c(/C=C/C(=O)c2ccc(Cl)s2)cnn1C,-,-,-,?,27
C/C(N)=C(/C#N)C(=O)COC(=O)C1CCC(C(C)(C)C)CC1 (stereo unspecified),-,-,56,-,16
O=C(Cc1ccccc1[N+](=O)[O-])NCc1ccc(Cl)cc1,-,-,-,-,33
Cc1cc(OCCCC(=O)NC2=NCCS2)ccc1Cl,-,-,-,-,-
COc1ccccc1N1CC(C(=O)OCC(=O)Nc2c(C)cccc2C)CC1=O (stereo unspecified),-,-,-,-,-
CC(C)Oc1ccc(C2C(C(=O)c3ccco3)=C(O)C(=O)N2Cc2cccnc2)cc1 (stereo unspecified),-,-,45,-,35
Cc1cc(C(=O)N(C)CC2CCCN(CCc3ccc(F)cc3)C2)c(C)o1 (stereo unspecified),-,-,-,-,-
O=C(NC(C(=O)c1ccccc1)N1CCOCC1)c1ccccc1 (stereo unspecified),-,-,-,-,15.7
COc1ccc2cc(-c3ccon3)ccc2c1,-,-,107,-,32
CCOC(=O)OCC1OC(C#Cc2ccc(F)cc2F)C=CC1OC(=O)OCC (stereo unspecified),.,.,.,-[12.9 µM],.
Cc1ccc(-c2nnc(SCC(=O)Nc3nccs3)n2N)cc1,-,-,43,-,30
O=c1cnc2cnc(Nc3ccccc3)nc2n1C[C@H]1CCCO1,.,.,.,-,.
O=C(CCc1nnc(Cc2cccc(C(F)(F)F)c2)o1)NCC(F)(F)F,-,-,-,-,-
CN(C)c1ccc(NC(=O)CN2CCc3ccccc3C2)cc1,-,-,92,-,36
Cc1ccccc1Nc1nc(N)nc(COC(=O)c2cccc(S(=O)(=O)N(C)c3ccccc3)c2)n1,-,-,-,-,-
CN(CC(=O)N1CCN(Cc2ccccc2)CC1)S(=O)(=O)c1ccc(Br)cc1,-,-,-,-,-
CCCc1cc(=O)oc2c3c(ccc12)OCN(Cc1ccc(OC)cc1)C3,.,.,-,.,-
O=C(Nc1ccc2c(c1)OCO2)Oc1ccccc1,-,?,76,-,38
SMILES,NS1 inh,LmPK inh,Shiga toxin inh,FBPA Giardia inh,Cycloheximide cs
O=C(c1cc(-c2ccco2)on1)N1CCCc2ccccc21,-,-,105,-,16
CN(C)c1ccc(/C=C/C=C2/SC(=S)N(c3ccccc3)C2=O)cc1,.,12.6µM,88.2,-,33.1
CCC1CSC(Nc2ccc(C(=O)/C=C/c3ccc(OC)c(OC)c3)cc2)=N1 (stereo unspecified),-,-,27.7,-,-
Cc1cccc(C2=NN(c3ccccc3)[C@H](CO)[C@H]2c2ccccc2)c1,.,.,-,-,-
CC(C)c1ccccc1NS(=O)(=O)c1cccs1,-,-,-,-,-
COc1ccc2nccc(SCC(=O)O)c2c1,-,.,.,.,.
CCN(CC)Cc1c(O)ccc2occ(C(=O)c3ccccc3)c12,-,-,78,-,39
O=C(/C=C/N1CCOCC1)c1coc2ccccc12,-,-,63,-,35
Cc1c(OC(C)C(=O)NC(Cc2c[nH]c3ccc(O)cc23)C(=O)O)ccc2c1oc(=O)c1ccccc12 (stereo unspecified),-,-,-,-,-
CCOc1ccc(S(=O)(=O)N(CC)CC(=O)NCc2ccncc2)cc1C,-,-,-,-,-
